# Reference: PubChem BioAssay (Tox21)
# Records with an inconclusive call do not appear. Values without a mark were called inactive. Calls of active or inactive are those of the source. Calls come from the whole dose curve.
# Target: 5-hydroxytryptamine receptor 2A (Homo sapiens) (UniProt P28223)
# Assay: 5-hydroxytryptamine receptor 2A (HTR2A) small molecule agonists, cell-based qHTS assay (AID 1963587); note: nearly all actives have a fitted effect of over 30% in size
# Conditions: HTR2A-CHO cells, calcium flux fluorescence, agonist mode; series mostly up to 76.8 µM; activation: at the top concentration
# Outline: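 HTR2A-CHO cells, plated 18 h at 37 C/5% CO2, dye-loaded 1 h at 37 C; compounds in DMSO added by pin tool (agonist mode). Intracellular calcium flux read as kinetic fluorescence on FDSS over 2 min at 1 s intervals.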
# % is set by controls: 0 for no effect and ±100 for the full control effect.
# 5-hydroxytryptamine receptor 2A (Homo sapiens), sequence (P28223 whole entry, looked up): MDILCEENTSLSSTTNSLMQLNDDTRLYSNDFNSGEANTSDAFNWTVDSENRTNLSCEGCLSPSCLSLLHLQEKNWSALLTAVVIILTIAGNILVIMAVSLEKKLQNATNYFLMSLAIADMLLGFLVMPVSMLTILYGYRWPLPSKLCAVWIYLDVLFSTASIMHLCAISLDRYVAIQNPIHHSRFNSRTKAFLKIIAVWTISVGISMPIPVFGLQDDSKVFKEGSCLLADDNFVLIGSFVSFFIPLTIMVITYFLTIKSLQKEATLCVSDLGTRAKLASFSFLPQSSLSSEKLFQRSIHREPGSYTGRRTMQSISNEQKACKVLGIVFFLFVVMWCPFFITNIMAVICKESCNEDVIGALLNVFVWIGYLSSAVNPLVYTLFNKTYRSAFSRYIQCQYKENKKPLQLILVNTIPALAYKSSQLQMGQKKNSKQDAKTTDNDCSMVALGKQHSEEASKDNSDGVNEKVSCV
row,SMILES,activation
1,C=CC(=C)CC/C=C(\C)CCC=C(C)C,6.61% [at 15.9 µM]
2,CC(C)C[P+](C)(CC(C)C)CC(C)C,9.26%
3,CCCCCCCCCCCCCCCCCCN(C)C,-8.72% [at 35.6 µM]
4,CCOC(=O)O[C@H](C)OC(=O)c1ccc2c(c1)cc(C(=O)NC1CCN(C(C)C)CC1)n2Cc1cc(-c2ccc(Cl)s2)on1,-6.27%
5,CC(=O)Nc1cccc(C)c1,-1.4%
6,CCCCCCCCCCCCCOP(=O)(O)O,-5.67%
7,CCCC(C)C,-0.0826%
8,Cc1[nH]c(=O)c(C#N)cc1-c1ccc2nccn2c1,0.0749% [at 35.6 µM]
9,O=C(NS(=O)(=O)/C=C/c1ccccc1)c1ccc(F)cc1Cl,-9.89%
10,CCOC(=O)CCCCCCCCC(=O)OCC,-0.636%
11,CC(C)OC(=O)C(C(=O)OC(C)C)=C1SC=CS1,16.7% [at 35.6 µM]
12,O=C(CN1CCN(Cc2ccc3c(c2)OCO3)CC1)N1c2ccccc2Sc2ccccc21,9.45% [at 35.6 µM]
13,CC(=O)Oc1ccc(C(C)=O)cc1,-0.16%
14,Oc1ccc(Cl)c2cccnc12,2.67% [at 35.6 µM]
15,CCCCCCCC/C=C\CCCCCCCCOCCO,14.5%
16,CC(=O)OC(C)c1ccccc1 (stereo not drawn),-1.77%
17,O=S(=O)(Cl)c1c(Cl)cccc1Cl,1.04%
18,CCOC(=O)CC1(C)OCC(C)O1 (stereo not drawn),4.66%
19,C1CC(COCC2CO2)CCC1COCC1CO1 (stereo not drawn),-0.273%
20,CCCCCCCCCCC(=O)O,2.48%
21,CC1(C)C(=O)N(CO)C(=O)N1CO,-5.2%
22,O=C(O)CNCC(=O)O,-1.98% [at 7.02 µM]
23,CCCS(=O)c1ccc2nc(NC(=O)OC)[nH]c2c1 (stereo not drawn),-1.61% [at 35.6 µM]
24,O=C(OCc1ccccc1)C(=O)OCc1ccccc1,-7.05%
25,C/C=C(\C)C#N,1.09%
26,N=C(N)c1ccc(OCCCOc2ccc(C(=N)N)cc2)cc1,-3.47% [at 35.6 µM]
27,CCc1nccnc1CC,3.43% [at 15.9 µM]
28,C=CC(=O)OCCCCCCCCCC,1.98%
29,CO[Si](CCCNc1ccccc1)(OC)OC,-4.55%
30,CC(C)(c1ccc(Oc2ccc3c(c2)C(=O)OC3=O)cc1)c1ccc(Oc2ccc3c(c2)C(=O)OC3=O)cc1,-0.434%

# Target: Muscarinic acetylcholine receptor M1 (Homo sapiens) (UniProt P11229)
# Sequence (P11229 whole entry, looked up): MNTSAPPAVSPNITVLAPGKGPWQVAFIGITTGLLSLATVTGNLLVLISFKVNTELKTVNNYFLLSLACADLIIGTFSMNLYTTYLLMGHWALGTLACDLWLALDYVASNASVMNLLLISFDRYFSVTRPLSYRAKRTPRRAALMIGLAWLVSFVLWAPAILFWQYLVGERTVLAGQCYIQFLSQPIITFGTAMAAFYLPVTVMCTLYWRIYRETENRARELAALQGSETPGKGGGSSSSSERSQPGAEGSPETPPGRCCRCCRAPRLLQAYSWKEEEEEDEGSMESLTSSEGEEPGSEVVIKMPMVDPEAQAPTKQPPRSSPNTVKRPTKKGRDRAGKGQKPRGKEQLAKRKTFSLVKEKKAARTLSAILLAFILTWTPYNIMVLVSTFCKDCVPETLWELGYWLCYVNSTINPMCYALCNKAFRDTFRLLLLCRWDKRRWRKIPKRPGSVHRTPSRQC
# Assay: Cholinergic receptor muscarinic 1 (CHRM1) small molecule antagonists, cell-based qHTS assay (AID 1963588); note: nearly all actives have a fitted effect of over 40% in size; note: potency is the fitted concentration of half-maximal effect
# Conditions: CHRM1-CHO antagonist mode, calcium flux fluorescence; series mostly up to 61.5 µM; activity, negative = inhibition: at the top concentration
# Outline: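 CHRM1-CHO calcium-flux assay, antagonist mode. Cells were seeded 18 h, dye-loaded 1 h at 37 C and given compound for 5 min at RT, then acetylcholine was added at 50nM. FDSS fluorescence was read 3 min; 15 concentrations, three runs.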
SMILES,"activity, negative = inhibition",Potency
C=CC(=C)CC/C=C(\C)CCC=C(C)C,-6.65% [at 12.6 µM],
CC(C)C[P+](C)(CC(C)C)CC(C)C,-7.7%,
CCCCCCCCCCCCCCCCCCN(C)C,13.9% [at 28.3 µM],
CCCCCCCCCCCCCOP(=O)(O)O,14.3%,
CCCC(C)C,3.76%,
Cc1[nH]c(=O)c(C#N)cc1-c1ccc2nccn2c1,-4.63% [at 28.3 µM],
CC(=O)Nc1ccc(OCC(O)CNC(C)C)cc1 (stereo not drawn),5.07% [at 28.3 µM],
O=C(NS(=O)(=O)/C=C/c1ccccc1)c1ccc(F)cc1Cl,13.4%,
CCOC(=O)CCCCCCCCC(=O)OCC,-18.1%,
CC(C)OC(=O)C(C(=O)OC(C)C)=C1SC=CS1,-12.6% [at 28.3 µM],
O=C(CN1CCN(Cc2ccc3c(c2)OCO3)CC1)N1c2ccccc2Sc2ccccc21,-11.4% [at 28.3 µM],
CC(=O)Oc1ccc(C(C)=O)cc1,2.86%,
Cc1ccc(C(=O)Oc2ccc(C(O)CNC(C)(C)C)cc2OC(=O)c2ccc(C)cc2)cc1 (stereo not drawn),6.83% [at 28.3 µM],
Oc1ccc(Cl)c2cccnc12,-28% [at 28.3 µM],
CCCCCCCC/C=C\CCCCCCCCOCCO,-62.5%,
CC(=O)OC(C)c1ccccc1 (stereo not drawn),-1.14%,
O=S(=O)(Cl)c1c(Cl)cccc1Cl,9.74%,

SMILES,"activity, negative = inhibition",Potency
CCOC(=O)CC1(C)OCC(C)O1 (stereo not drawn),24.9%,
C1CC(COCC2CO2)CCC1COCC1CO1 (stereo not drawn),6.38%,
CCCCCCCCCCC(=O)O,-12.6%,
O=C1OCc2ccccc21,3.85%,
CC1(C)C(=O)N(CO)C(=O)N1CO,-0.577%,
CCCC(c1cc(C(C)(C)C)c(O)cc1C)c1cc(C(C)(C)C)c(O)cc1C,-35.5%,
O=C(O)CNCC(=O)O,-11.9% [at 5.58 µM],
CCCS(=O)c1ccc2nc(NC(=O)OC)[nH]c2c1 (stereo not drawn),-2.43% [at 28.3 µM],
O=C(OCc1ccccc1)C(=O)OCc1ccccc1,-25.9%,
Cl[Si](Cl)(c1ccccc1)c1ccccc1,1.4%,
N=C(N)c1ccc(OCCCOc2ccc(C(=N)N)cc2)cc1,-10.2% [at 28.3 µM],
COC(=O)C(C)O (stereo not drawn),-7.99%,
C=CC(=O)OCCCCCCCCCC,-25.7%,
CO[Si](CCCNc1ccccc1)(OC)OC,31.3%,
CCCCCCCCCCCCCCCCOS(=O)(=O)O,3.7% [at 28.3 µM],
CC(C)(c1ccc(Oc2ccc3c(c2)C(=O)OC3=O)cc1)c1ccc(Oc2ccc3c(c2)C(=O)OC3=O)cc1,,37.3 µM (active)
